# Reference: PubChem BioAssay (NCATS)
# Results filed as inconclusive are left out. A call without a number means that no potency is given here. Activity calls are given as the source filed them. Calls follow the shape of the dose curve; as a rule, active = well fitted curve in the direction sought with a large enough effect; inconclusive = small, poorly fitted or top-dose-only effect, or another doubt; inactive = no such curve, though single readings can be large; an effect the other way counts as inactive or inconclusive.
# Experiments:
# [1] = qHTS to identify inhibitors of the type 1 interferon - major histocompatibility complex class I in skeletal muscle: primary screen against the NCATS LOPAC collection (AID 1347405);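 also: lytic HiBiT luminescence reporting HLA-B protein level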; also: potency is read from the fitted curve at half-maximal effect
# In short: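 CRISPR-engineered immortalized human myoblasts (C25cl48) with HiBiT fused to endogenous HLA-B*08:01, stimulated with 4 ng/ml IFN-beta. LOPAC compounds tested as a 7-point 1:4.3 titration (top 46 uM final), 24 h at 37 C; lytic HiBiT luminescence read.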
# [2] = qHTS for inhibitors of adenylyl cyclases using a fission yeast platform: a pilot screen against the NCATS LOPAC library (AID 1347410)
# In short: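 Read-out: fbp1-GFP fluorescence by laser scanning cytometry (488 nm laser), a gain of signal when AC/cAMP-PKA signalling is inhibited. Strain CHP2027 expressing AC9, GNAS and PDE4D2; compounds at up to 57 µM; 18 h, 30C.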
# [3] = Validation qHTS assay for inhibitors of Activation Induced Cytidine Deaminase (AID): UDG Counterscreen signal (AID 1347427)
# In short: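 Counterscreen read of UDG activity (2 U/mL, 4/3x) in the FRET deamination format with AID (1 uM, 4/3x), DJC20/DJC23 substrates (250 nM, 4x), 4 h at room temperature. NaOH stop, fluorescence at 560 ex/665 em.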
SMILES,Potency [1],outcome [2],Potency [3]
CC(=O)O[C@H]1Cc2ccccc2N(C(N)=O)c2ccccc21,inactive,inactive,inactive
CCCCCCCCCC(=O)NC(CN1CCOCC1)[C@H](O)c1ccccc1 (some centres not stated),inactive,inactive,inactive
Nc1ncnc2c1nc(Br)n2C1OC2COP(=O)(O)O[C@@H]2C1O (some centres not stated),inactive,inactive,inactive
O=[N+]([O-])c1cccc2cn[nH]c12,inactive,inactive,inactive
O=C(O)/C=C/c1ccc(O)c(O)c1,inactive,inactive,inactive
COc1ccccc1N1CCN(CCCCNC(=O)c2ccc3ccccc3c2)CC1,inactive,inactive,inactive
CCCOC(=O)c1c(-c2ccccc2)nc(CC)c(C(=O)SCC)c1CCC,inactive,inactive,inactive
CC(N)(C(=O)O)c1ccc(C(=O)O)cc1 (configuration not stated),inactive,inactive,inactive
C[C@H](O)C(=O)C1=Nc2c(nc(N)[nH]c2=O)NC1,inactive,inactive,inactive
N=C(N)SCCN,inactive,inactive,inactive
C[C@]12C=CC(=O)C=C1CC[C@@H]1C2=CC[C@]2(C)[C@@H](C(=O)CN3CCN(c4cc(N5CCCC5)nc(N5CCCC5)n4)CC3)CC[C@@H]12,inactive,inactive,inactive
COc1ccc(-c2cc3ncc(C)n3c(Nc3ncccc3C(N)=O)n2)cc1OC,3.16 µM (active),inactive,inactive
c1ccc2c(c1)CCC[C@H]2Nc1nc2ccccc2[nH]1,inactive,inactive,inactive
O[Si](CCCN1CCCCC1)(c1ccc(F)cc1)C1CCCCC1 (configuration not stated),inactive,inactive,inactive
N[C@H]1CONC1=O,inactive,inactive,inactive
COC(=O)[C@H](NC(=O)c1cc(-c2ccccc2)nc2ccccc12)c1ccccc1,inactive,inactive,inactive
CC1CNCCN1S(=O)(=O)c1cccc2cnccc12 (configuration not stated),inactive,inactive,inactive
CC(=O)N[C@@H](Cc1c[nH]c2ccccc12)C(=O)OCc1cc(C(F)(F)F)cc(C(F)(F)F)c1,inactive,inactive,inactive
COc1ccc2c(c1)c(CC(=O)O)c(C)n2Cc1ccc(Cl)cc1,inactive,inactive,inactive
NCCS(=O)O,inactive,inactive,inactive
NS(=O)(=O)c1cccc2c1c([N+](=O)[O-])cc1nc(O)c(O)nc12,inactive,inactive,inactive
CCCCCC[C@@H]([C@@H](C)O)n1cnc2c(N)ncnc21,inactive,inactive,inactive
CC(=O)C(C)=O,inactive,inactive,inactive
O=C(O)[C@H]1NCCC[C@H]1C(=O)O,inactive,inactive,inactive
CC(N)=NCCCC[C@@H](N)C(=O)O,inactive,inactive,inactive
Brc1c(Br)c(Br)c2[nH]cnc2c1Br,12.6 µM (active),inactive,inactive
O=C(O)CCC(=O)N1CCCC1C(=O)O (configuration not stated),inactive,inactive,inactive
Cc1cccc(C)c1OCC(N)C(C)C (configuration not stated),inactive,inactive,inactive
CC(N)=O,inactive,inactive,inactive
